# In ChEMBL document CHEMBL1857833, “Screening and optimization of specific chemical series against human African Trypanosomiasis (HAT)”:
# Out of some 4,400 compounds screened, about 390 (8.9%) showed an effect of 50% or more. For the sample, strong results were picked, then their nearest neighbours and some compounds at random.
# Tested on: Trypanosoma brucei
# Assay: DNDI: Inhibition of Human African Trypanosomiasis, SBRI 427, in vitro at 2 ug.mL-1
# Format: functional
row,SMILES,% inhibition [%]
1,Cc1ccccc1-c1nc(CN(CCC#N)Cc2ccccc2)co1,-5
2,COc1ccc(-c2nc(CNC[C@@H]3CCCO3)co2)cc1,16
3,CCc1ccc(Oc2ccc(/C(=N/O)NCC3CC3)cn2)cc1,99
4,O/N=C(\NCc1ccncc1)c1cccnc1Oc1ccc(F)cc1,2
5,CSc1ccc(Oc2nc(C)ccc2/C(=N/O)n2ccnc2)cc1,-8
6,CC1CCC(N/C(=N\O)c2ccc(Oc3c(F)c(F)cc(F)c3F)nc2)CC1 (configuration not stated),17
7,c1ccc(C(c2ccccc2)N2CCN(Cc3coc(-c4ccco4)n3)CC2)cc1,0
8,Cc1cc(C)cc(Oc2nc(C)ccc2/C(=N/O)N2CCCc3ccccc32)c1,53
9,Cc1ccc(C)c(N2CCN(Cc3coc(-c4ccc(O)cc4)n3)CC2)c1,9
10,O/N=C(\NCc1ccccc1F)c1ccc(Oc2ccc(Cl)cc2)nc1,-6
11,CCc1nc(C)cn1Cc1coc(-c2cccc(OC)c2)n1,-9
12,CCC(CC)N/C(=N\O)c1ccc(Oc2ccc(C)cc2C)nc1,26
13,Cc1ccc2cccc(Oc3cc(/C(=N/O)NCc4c(F)cccc4F)ccn3)c2n1,17
14,CC(C)Oc1ccccc1Oc1ncccc1/C(=N/O)NCC1CCCO1 (configuration not stated),-11
15,CC1CN(Cc2coc(-c3ccc(C(F)(F)F)cc3)n2)CC(C)O1 (configuration not stated),12
16,COc1ccc(Oc2nc(C)ccc2/C(=N/O)N2CCSC2)cc1,27
17,C[C@H]1C(NCc2coc(-c3ccc(O)cc3)n2)C[C@@H]2C[C@H]1C2(C)C (some centres not stated),101
18,CCOc1ccc(Oc2cc(/C(=N/O)Nc3ccccc3)ccn2)cc1,24
19,Cc1ccc(/C(=N/O)N2C(C)C=CC2C)c(Oc2cccc(C(C)C)c2)n1 (configuration not stated),20
20,Cc1ccc(/C(=N/O)N2CCCc3ccccc32)c(Oc2ccc(F)c(F)c2)n1,21
21,COc1cc2c(cc1OC)C(C(C)C)N(Cc1coc(-c3ccc(C)cc3)n1)CC2 (configuration not stated),27
22,CC1CCC(N/C(=N\O)c2ccnc(Oc3cccc4cccnc34)c2)CC1 (configuration not stated),95
